# BAZ2B block: blocks human BAZ2B. Q9UIF8. AlphaScreen BAZ2B-H3K14Ac peptide displacement. Potency, µM (top dose mostly 114 µM), inactives show at the highest dose activity change, negative = inhibition, actives largely listed as inhibitors. actives 4.4% (n = 360,000). AID 504333; also: % is scaled to controls: 0 for no effect and ±100 for the full control effect; nearly all actives have a fitted effect of over 60% in size
#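 BAZ2B (50 nM) with biotin-H3(5-23)K14Ac peptide (50 nM) in PBS pH 7.4, 0.01% Tween-20, preformed 30 min, then compound 30 min at room temperature; top concentration 110uM. AlphaScreen streptavidin donor/nickel chelate acceptor beads (10 ug/mL final), 20 min dark, signal read.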
# Sfp inh: inhibitors of Bacillus subtilis Sfp phosphopantetheinyl transferase. Q9F4F7. Biochemical Sfp PPTase activity, qHTS. Potency, µM, without a hit: largest response in the series, negative = inhibition, most hits filed as inhibitors. actives 3.5% (n = 310,000). AID 1490;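 also: the enzyme is Sfp with the accession as filed and its product quenches rhodamine fluorescence; 0% = enzyme reaction without inhibitor and -100% = no enzyme wells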
#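 After 15 min at room temperature with compound, 15 nM Sfp received 5 uM rhodamine-CoA plus 12.5 uM BHQ-2-ybbR (50 mM Hepes pH 7.6, 10 mM MgCl2). Rate came from the fluorescence difference over 30 min, ex 525/em 598 nm.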
# G9a block: inhibitors of human histone lysine methyltransferase G9a; Q96KQ7; G9a H3K9 monomethylation, AlphaScreen, 2 h; actives 8.8% (n = 350,000); Potency, µM (highest dose often 102 µM), inactives show top-dose activity, negative = inhibition, hits mostly inhibitors; also: % is scaled to controls: 0 for no effect and ±100 for the full control effect; nearly all actives have a fitted effect of over 75% in size
# Target sequence (Q96KQ7 913-1193 limits assumed): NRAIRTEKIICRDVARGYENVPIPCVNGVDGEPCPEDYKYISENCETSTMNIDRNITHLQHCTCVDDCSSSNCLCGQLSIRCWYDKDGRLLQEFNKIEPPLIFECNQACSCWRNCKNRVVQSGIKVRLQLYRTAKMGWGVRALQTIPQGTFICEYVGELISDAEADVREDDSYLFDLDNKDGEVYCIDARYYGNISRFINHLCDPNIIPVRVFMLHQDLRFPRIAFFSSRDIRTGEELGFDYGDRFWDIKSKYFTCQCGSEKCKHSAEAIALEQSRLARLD
#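 Step 1: enzyme (final 20 nM) with compound, 15 min RT. Step 2: substrate peptide 500 nM and SAM 20 uM, 2 h RT. Step 3: anti-H3K9me1 antibody and AlphaScreen beads, 10 min, then plate read.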
# HP1b binding inh: inhibitors of HP1-beta chromodomain binding to methylated histone tails; P83916; AlphaScreen HP1-beta / biotin-H3K9me3 peptide binding; Potency, µM (highest dose often 114 µM), for the others: at the highest dose activity change, negative = inhibition, usual class: inhibitors; actives 0.56% (n = 390,000); AID 540317; also: nearly all actives have a fitted effect of over 70% in size
# Target sequence (P83916 whole entry, looked up): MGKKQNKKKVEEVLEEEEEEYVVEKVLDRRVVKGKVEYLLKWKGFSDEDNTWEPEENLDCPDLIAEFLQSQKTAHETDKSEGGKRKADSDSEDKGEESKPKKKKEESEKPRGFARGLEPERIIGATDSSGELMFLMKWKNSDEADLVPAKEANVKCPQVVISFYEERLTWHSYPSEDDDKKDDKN
#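 Compound inhibition of the preformed complex between 50 nM HP1-beta and 50 nM biotinylated H3K9me3 peptide was read by AlphaScreen. Buffer was PBS pH 7.4 with 0.01% Tween-20. Incubations ran 30 min at room temperature, with 10 ug/mL donor/acceptor beads.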
# JMJD2A Tudor inh: blocks the human JMJD2A Tudor domain | O75164 | AlphaScreen JMJD2A-Tudor / H3K4me3 peptide binding | Potency, µM (highest dose often 114 µM), for inactives: at the top dose activity change, negative = inhibition, actives largely listed as inhibitors | actives 4.4% (n = 390,000) | AID 504339; also: % is scaled to controls: 0 for no effect and ±100 for the full control effect; nearly all actives have a fitted effect of over 50% in size
# Starred values were filed as active, the others as inactive; ? = inconclusive; . = not tested or not shown; ! = not confirmed by another sample; [ ] = dose if it differs, or a comment. This is a sample that favours compounds with a hit; in the whole collection about 12% have one here. Calls follow the shape of the dose curve; as a rule, active = well fitted curve in the direction sought with a large enough effect; inconclusive = small, poorly fitted or top-dose-only effect, or another doubt; inactive = no such curve, though single readings can be large; an effect the other way counts as inactive or inconclusive. Potency is read from the fitted curve at half-maximal effect.
SMILES,BAZ2B block,Sfp inh,G9a block,HP1b binding inh,JMJD2A Tudor inh
Cc1cc(N2CCN(c3cccc(C)c3C)CC2)n2nc(C)c(-c3ccc(Cl)cc3)c2n1,-5%,.,-19%[59 µM],54%,-7%
CS(=O)(=O)C1=NSC2=NC(=O)/C(=C\c3ccc(OC(=O)c4ccco4)cc3)C(=N)N21,-22%,-3%,?,.,.
CCOC(=O)c1c(NC(=O)CSc2nc3ccc(C)cc3[nH]2)sc2c1CC(C)(C)NC2(C)C,-39%,.,45µM*,-14%,?
CCCC(=O)NC(=S)Nc1ccc(NC(=O)c2cccs2)cc1,3%,13%,11µM*,44%,-7%
CC1CCCC(C)N1CCOc1cc(N)ccc1C#N (stereo unspecified),.,.,.,-9%,-19%
CCCNC(=O)c1ccccc1SCc1c(C)noc1C,79µM*,-11%,25µM*,53%,1%
COc1ccc(CCNc2nc(-c3sc(N)nc3C)cs2)cc1OC,50µM*,-13%,?,?,56µM*
CCc1ccc2[nH]c(=O)c(CN(Cc3ccco3)C(=S)NCC3CCCO3)cc2c1 (stereo unspecified),-11%,-4%,.,0%,?
Cc1ccc(-c2csc3nc4c5ccccc5c(NCCCN5CCOCC5)nn4c(=O)c23)cc1,-5%,6%,.,.,.
COCCn1c(-c2ccc(Cl)cc2)cnc1SCC(=O)NCc1cccs1,?,3%,45µM*,?,?
CCOC(=O)c1ccc(N2CSC3=C(C#N)C(c4ccc(OC)cc4OC)CC(=O)N3C2)cc1 (stereo unspecified),50µM*,20µM*,13µM*,34%,-30%
CC(=O)Nc1ccc2nc3c(=O)n(C)c(=O)n(C)c3nc2c1,?,?,40µM*,-9%,79µM*
CCCCNC(=O)c1sc(=S)n2c1[nH]c(=O)c1ccc(C(=O)NCCc3ccc(OC)c(OC)c3)cc12,?,12%,25µM*,-23%[57 µM],-26%
O=C(NNS(=O)(=O)c1ccccc1F)c1cccc(S(=O)(=O)N2CCOCC2)c1,-5%,-4%,?,3%,11µM*
CN1C(=O)c2ccccc2Sc2ccc(NC(=O)N3CCN(c4ccc(F)cc4)CC3)cc21,-26%,.,-31%[59 µM],19%,-25%
COc1cccc(-n2c(CCn3nc(C)c([N+](=O)[O-])c3C)n[nH]c2=S)c1,7%,13%,25µM*,?,11µM*
O=C(COC(=O)CC1CCS(=O)(=O)C1)Nc1ccc(F)cc1 (stereo unspecified),.,.,.,43%,-8%
Cc1nn(C)c(C(=O)NC(=S)Nc2ccc([N+](=O)[O-])cc2)c1Cl,-17%,32µM*,.,4%,-23%
O=C(CCn1c(=O)c2cccn2c2cccnc21)N1CCN(c2cccc(Cl)c2)CC1,-32%,7%,?,-15%,16µM*!
COc1ccccc1N1CCN(C2CCCN(C(=O)c3cccc(-c4ccco4)c3)C2)CC1 (stereo unspecified),11%,-27%,.,?,?
CCCN(CCC(=O)Nc1cc(OC)cc(OC)c1)CC1CC1,?,?,45µM*,10%,-34%
CSc1nnc(-c2ccc(S(=O)(=O)N3CCOCC3)cc2)n1C,-17%,16%,22µM*,44%,-3%
CCN(CC)c1nc2ccccc2[nH]c1=O,2%,8%,32µM*,39%,-4%
CC[C@H](C)[C@@H]1NC(=O)c2cc([N+](=O)[O-])cc(F)c2NCCCC[C@@H](C(N)=O)NC(=O)[C@H](CCCCN)NC1=O,-7%,0%,?,4%,-31%
O=C(c1cccs1)N1CCN(CCCc2ccccc2)CC1,79µM*,-17%,32µM*,45µM*,3.2µM*
SMILES,BAZ2B block,Sfp inh,G9a block,HP1b binding inh,JMJD2A Tudor inh
CCOC(=O)Cc1c(C)nc2c(C#N)c[nH]n2c1=O,-6%,17%,79µM*,31%,-24%
COc1ccc2cnoc(=O)c2c1OC,.,11%,.,.,.
CC(=O)OC[C@H]1O[C@@H](CCO/N=C2/[C@H]3O[C@@H]3[C@@H](O)[C@H]3[C@H]2CCn2c(=O)n(-c4ccccc4)c(=O)n23)C=C[C@@H]1OC(C)=O,.,-2%,.,.,.
COCCCn1c(SCC(=O)Nc2ccc(NC(C)=O)cc2)nc2sc3c(c2c1=O)CCC3,-14%,-1%,45µM*,0%,-14%
COc1ccc(C(=O)NCc2ccc3c(c2)cc(C)n3C)cc1OC,?,2%,?,-4%,-32%
Cc1ccc(C2=NN(C(=O)CCl)C(c3cccs3)C2)o1 (stereo unspecified),-10%,50µM*,13µM*,24%,-13%
O=C(CC(C(=O)O)N1CCOCC1)Nc1ccc(Cl)cc1 (stereo unspecified),10%,-9%,?,10%,45µM*
CC(=O)c1cccc(Nc2ccc3cc(S(=O)(=O)N4CCCC4)ccc3n2)c1,3%,.,?,55%,1%
CC1(C)C2CCC(C2)C1(C)NC(=O)CN1CCOCC1 (stereo unspecified),50µM*,-11%,10µM*,?,32µM*
O=C(C(=O)N1CCN(c2ccccc2)CC1)c1c[nH]c2ccccc12,?,-3%,17%[59 µM],3%,-28%
Cn1cc(-c2cc3n(n2)CCC(=O)N3CCCC(=O)Nc2ccccc2F)c2ccccc21,-12%,.,-5%[59 µM],27%[57 µM],?
O=C(Nc1cccc(Cl)c1)Nc1ccc2nccnc2c1,-22%,-19%,50µM*,32%,3%
COC(=O)c1c(NC(NC(=O)C(C)C)C(Cl)(Cl)Cl)sc2c1CCC2 (stereo unspecified),-12%,50µM*,?,14%,-20%
O=[N+]([O-])c1ccc(NC(=S)NCCc2ccc(Cl)cc2)cc1,?,?,-36%[59 µM],-22%,?
COc1cc(C(=O)NC(=S)Nc2ccc([N+](=O)[O-])cc2)cc(OC)c1OC,4%,45µM*,?,-10%,?
CCOC(=O)C(=O)NNc1ccc(Cl)cc1,-2%,2%,?,32%,3%
O=C(OCC#CCSc1nnc(-c2cccc3ccccc23)o1)c1ccc(OC(F)(F)F)cc1,.,.,.,.,16%
O=C1NCCCCC1NC1CC(=O)N(c2ccccc2)C1=O (stereo unspecified),-6%,0%,-31%[59 µM],34%,-7%
Cc1ccc(-n2nc(C)c3c(C)cc(=O)n(CC(=O)NC(C)C)c32)cc1,-1%,.,21%[59 µM],-1%,5%
O=C(NC(=S)Nc1ccc(CN2CCOCC2)cc1)c1cccc([N+](=O)[O-])c1,?,45µM*,?,-5%,-28%
O=C(CSc1nccn1-c1ccc(F)cc1)Nc1ccc(OC(F)(F)F)cc1,?,.,?,-13%[57 µM],?
Cc1ccc(C(CCN(Cc2ccccc2)C(=O)c2ccco2)c2ccco2)cc1 (stereo unspecified),32µM*,40µM*,50µM*,-5%,20µM*
CCOc1ccc(CCNC(=O)c2nn(C)c3c2CSc2ccc(C)cc2-3)cc1OCC,-26%,.,?,-12%,?
Cc1nnc(N2CCCC(C(=O)NCCc3ccc(Cl)cc3)C2)c2nn(-c3ccccc3)c(C)c12 (stereo unspecified),-38%,.,-8%[59 µM],16%,-9%
CC1CCC2C(C1)c1sc(=O)[nH]c1SC2(C)C (stereo unspecified),?,8%,50µM*,0%,?
CCOC(=O)C1CCN(C(=O)c2ccc(CNS(=O)(=O)c3ccc(OC)cc3)cc2)CC1,5%,20%,-34%,50%,2%
